Inconclusive results are not listed. Activity calls are given as the source filed them. Unless noted, the call rests on the fitted dose curve; in most records, active means well fitted curve in the direction sought with a large enough effect in the repeat runs; inconclusive means weak or mixed curves; inactive means no such curve, though single readings can be large; an effect the other way counts as inactive or inconclusive.
How the values were obtained:
[1] = target: Aryl hydrocarbon receptor (Homo sapiens) (UniProt P35869); assay: qHTS assay to identify small molecule that activate the aryl hydrocarbon receptor (AhR) signaling pathway (AID 743085); conditions: HepG2 AhR-luc (HG2L7.5c1), luciferase, 24 h; series mostly up to 70.3 µM;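 further: HG2L7.5c1 human HepG2 liver cells with stably integrated DRE-driven firefly reporter; nearly all actives have a fitted effect of over 15% in size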
Summary of the method: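 24 h compound exposure, 37C, HepG2-derived HG2L7.5c1 cells with DRE-responsive luciferase. Readouts: fluorescence viability, then luminescence at room temperature after 30 min.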

[2] = qHTS assay to identify small molecule that activate the aryl hydrocarbon receptor (AhR) signaling pathway - cell viability counter screen (AID 743086); conditions: HepG2-AhR-luc viability, CellTiter-Fluor, 24 h; series mostly up to 70.3 µM;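 further: HepG2 liver cells carrying the AhR DRE luciferase reporter; nearly all actives have a fitted effect of over 45% in size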
Summary of the method: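 Cytotoxicity counter screen: CellTiter-Fluor signal (30 min, 37 C) in 4000 HepG2 cells/well carrying the DRE-luciferase reporter, following 24 h compound exposure at 37 C.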

[3] = target: Peroxisome proliferator-activated receptor gamma (Homo sapiens) (UniProt P37231); assay: qHTS assay to identify small molecule agonists of the peroxisome proliferator-activated receptor gamma (PPARg) signaling pathway (AID 743094; active means well fitted activation curve with a large enough effect in the signal ratio in the repeat runs, not every such curve was filed as active; the % refers to the signal ratio); conditions: HEK293H PPARg-UAS-bla, beta-lactamase FRET ratio, 17 h; series mostly up to 57 µM
Summary of the method: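 Cells from the PPARg UAS-bla HEK293H line are plated and incubated 5 h at 37C. Compounds in DMSO are pinned in and left 17 h at 37C. LiveBLAzer B/G substrate is then added for 1 h at room temperature before fluorescence is measured.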

[4] = target: Peroxisome proliferator-activated receptor gamma (Homo sapiens) (UniProt P37231); assay: qHTS assay to identify small molecule antagonists of the peroxisome proliferator-activated receptor gamma (PPARg) signaling pathway (AID 743191; calls by dose curve; further: nearly all actives have a fitted effect of over 30% in size); conditions: HEK293H PPARg-UAS-bla, beta-lactamase ratio, antagonist, 17 h; series mostly up to 62.6 µM
Summary of the method: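 Beta-lactamase reporter under UAS control in HEK293H PPARg-bla cells; compound treatment 17 h at 37C. Read-out: fluorescence intensity after 1 h room-temperature incubation with LiveBLAzer B/G FRET substrate.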

[5] = qHTS assay for small molecule agonists of the antioxidant response element (ARE) signaling pathway (AID 743202; active means well fitted activation curve with a large enough effect in the signal ratio in the repeat runs, not every such curve was filed as active; the % refers to the signal ratio); conditions: HepG2 ARE-bla reporter, beta-lactamase FRET, 16 h; series mostly up to 73.3 µM
Summary of the method: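 After 16 hours of compound treatment at 37 C, HepG2 cells with a stably integrated ARE-driven beta-lactamase reporter were loaded 2 hours at room temperature with LiveBLAzer B/G FRET substrate and fluorescence intensity measured.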

[6] = qHTS assay for small molecule agonists of the antioxidant response element (ARE) signaling pathway - cell viability counter screen (AID 743203; calls by dose curve; further: nearly all actives have a fitted effect of over 55% in size); conditions: ARE-bla HepG2 viability, CellTiter-Glo luminescence, 16 h; series mostly up to 73.3 µM
Summary of the method: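 Cytotoxicity was tested in parallel with the ARE reporter screen. ARE-bla HepG2 cells were exposed to compounds for 16 hrs, and viability was taken from CellTiter-Glo luminescence.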

[7] = qHTS assay for small molecule activators of the heat shock response signaling pathway - cell viability counter screen (AID 743209); conditions: HSE-bla HeLa viability, CellTiter-Glo luminescence, 5 h; series mostly up to 62.6 µM; further: nearly all actives have a fitted effect of over 50% in size
Summary of the method: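 Cytotoxicity counter screen run in parallel with the HSE beta-lactamase reporter, using the same wells. HeLa HSE-bla cells received compound for 5 h at 37 C; ATP-based CellTiter-Glo luminescence was measured after 30 min at room temperature.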

[8] = qHTS assay to identify small molecule agonists of the peroxisome proliferator-activated receptor delta (PPARd) signaling pathway - cell viability counter screen (AID 743211); conditions: PPARd-bla HEK293H viability, CellTiter-Glo luminescence, 17 h; series mostly up to 62.6 µM; further: nearly all actives have a fitted effect of over 55% in size
Summary of the method: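 Luminescent ATP viability assay (CellTiter-Glo, 30 min RT) in UAS-bla HEK293H cells carrying the PPAR delta reporter construct, 3000 cells/well, after a 17 h compound treatment at 37 C.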

[9] = target: Peroxisome proliferator-activated receptor delta (Homo sapiens) (UniProt Q03181); assay: qHTS assay to identify small molecule agonists of the peroxisome proliferator-activated receptor delta (PPARd) signaling pathway (AID 743212; calls by dose curve); conditions: HEK293H PPARd-UAS-bla, beta-lactamase FRET ratio, 17 h; series mostly up to 62.6 µM
Summary of the method: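 Beta-lactamase reporter readout: a ratiometric FRET signal from the LiveBLAzer substrate after 2 h at room temperature. Compound exposure at 37 °C in PPARδ-bla HEK293H cells driven by an upstream activator sequence.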

[10] = qHTS assay to identify small molecule antagonists of the peroxisome proliferator-activated receptor delta (PPARd) signaling pathway - cell viability counter screen (AID 743213); conditions: PPARd-bla HEK293H viability, CellTiter-Glo luminescence, 17 h; series mostly up to 62 µM; further: nearly all actives have a fitted effect of over 50% in size
Summary of the method: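 PPARd-bla HEK293H cells were treated with compounds plus agonist L165041 (300 nM final) for 17 h at 37 C. Viability was then read in the same wells by CellTiter-Glo luminescence after 30 min at room temperature.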

[11] = target: Peroxisome proliferator-activated receptor delta (Homo sapiens) (UniProt Q03181); assay: qHTS assay to identify small molecule antagonists of the peroxisome proliferator-activated receptor delta (PPARd) signaling pathway (AID 743215; active means well fitted inhibition curve with a large enough effect in the signal ratio in the repeat runs, not every such curve was filed as active; the % refers to the signal ratio;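 further: cells stimulated with agonist L165041 at 300 nM final during compound exposure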); conditions: HEK293H PPARd-UAS-bla, beta-lactamase FRET ratio, antagonist, 17 h; series mostly up to 62 µM
Summary of the method: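 Cells: HEK293H with a UAS-driven beta-lactamase reporter responsive to PPARd. Compounds were co-added with L165041 (300 nM, final) and incubated 17 h at 37 C before a 2 h room-temperature FRET substrate step and fluorescence reading.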

[12] = qHTS assay to identify small molecule agonists of the farnesoid-X-receptor (FXR) signaling pathway - cell viability counter screen (AID 743218); conditions: FXR-bla HEK293T viability, CellTiter-Glo luminescence, 16 h; series mostly up to 62.6 µM; further: nearly all actives have a fitted effect of over 45% in size
Summary of the method: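 Cells were seeded, left 5 h at 37 C and 5% CO2, then dosed with compound in DMSO for 16 h. After the beta-lactamase FRET read, CellTiter-Glo was added and luminescence measured 30 min later.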

[13] = qHTS assay to identify small molecule antagonists of the farnesoid-X-receptor (FXR) signaling pathway - cell viability counter screen (AID 743221; active means well fitted cell-killing curve with a large enough effect in the repeat runs, not every such curve was filed as active; further: nearly all actives have a fitted effect of over 50% in size); conditions: FXR-bla HEK293T viability, CellTiter-Glo luminescence, 16 h; series mostly up to 62.6 µM
Summary of the method: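 In GeneBLAzer FXR-UAS-bla HEK 293T cells stimulated with 50 uM chenodeoxycholic acid (final), compounds acted for 16 h at 37 C. Viability was assessed afterwards by CellTiter-Glo luminescence.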

[14] = qHTS assay to identify small molecule antagonists of the peroxisome proliferator-activated receptor gamma (PPARg) signaling pathway - cell viability counter screen (AID 743194); conditions: PPARg-bla HEK293H viability, CellTiter-Glo luminescence, 17 h, co-treated with 50 nM rosiglitazone; series mostly up to 62.6 µM; further: nearly all actives have a fitted effect of over 55% in size
Summary of the method: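 Viability was measured as CellTiter-Glo luminescence in GeneBLAzer PPARg UAS-bla HEK293H cells. These cells had been exposed 17 h at 37 C to compounds together with rosiglitazone at 50 nM final, with the beta-lactamase readout taken in the same wells.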

[15] = qHTS assay for small molecule activators of the heat shock response signaling pathway (AID 743210; active means well fitted activation curve with a large enough effect in the signal ratio in the repeat runs, with a control signal flat, not every such curve was filed as active; the % refers to the signal ratio); conditions: HeLa HSE-bla reporter, beta-lactamase ratio, 5 h; series mostly up to 62.6 µM
Summary of the method: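 Compound exposure lasted 5 h at 37 C in HeLa cells carrying a heat-shock-element-driven beta-lactamase reporter. Read-out: fluorescence intensity after 2.5 h room-temperature loading with LiveBLAzer B/G FRET substrate.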

[16] = target: Vitamin D3 receptor (Homo sapiens) (UniProt P11473); assay: qHTS assay to identify small molecule agonists of the vitamin D receptor (VDR) signaling pathway (AID 743222; calls by dose curve); conditions: HEK293T VDR-UAS-bla, beta-lactamase FRET ratio, 16 h; series mostly up to 63.5 µM
Summary of the method: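 Cells carrying a VDR-driven beta-lactamase reporter are seeded at 2,000 per well and rested 4 h. Compounds in DMSO are added for 16 h at 37C, and FRET substrate fluorescence is measured after 2 h at room temperature.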

[17] = qHTS assay to identify small molecule agonists of the vitamin D receptor (VDR) signaling pathway - cell viability counter screen (AID 743224); conditions: VDR-bla HEK293T viability, CellTiter-Glo luminescence, 16 h; series mostly up to 62.6 µM; further: nearly all actives have a fitted effect of over 50% in size
Summary of the method: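 Cells: VDR-bla, 2,000/well, settled 4 h. Treatment: compounds in DMSO, 16 h, 37C/5% CO2. Readout: CellTiter-Glo luminescence after 30 min RT.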

[18] = target: Bile acid receptor (Homo sapiens) (UniProt Q96RI1); assay: qHTS assay to identify small molecule antagonists of the farnesoid-X-receptor (FXR) signaling pathway (AID 743217; active means well fitted inhibition curve with a large enough effect in the signal ratio in the repeat runs, not every such curve was filed as active; the % refers to the signal ratio); conditions: HEK293T FXR-UAS-bla, beta-lactamase ratio, CDCA-stimulated, 16 h; series mostly up to 62.6 µM
Summary of the method: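 Cells carrying a UAS-driven beta-lactamase reporter (GeneBLAzer FXR-UAS-bla HEK 293T) were plated and rested 5 h at 37 °C. Compounds in DMSO were added alongside chenodeoxycholic acid agonist at 50 uM final and left 16 h at 37 °C before FRET substrate readout.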

[19] = target: Bile acid receptor (Homo sapiens) (UniProt Q96RI1); assay: qHTS assay to identify small molecule agonists of the farnesoid-X-receptor (FXR) signaling pathway (AID 743220; active means well fitted activation curve with a large enough effect in the signal ratio in the repeat runs, not every such curve was filed as active; the % refers to the signal ratio); conditions: HEK293T FXR-UAS-bla, beta-lactamase FRET ratio, 16 h; series mostly up to 62.6 µM
Summary of the method: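 FXR-UAS-bla HEK 293T cells carrying a UAS-driven beta-lactamase reporter were plated for 5 h at 37C/5% CO2, then exposed to DMSO-dissolved Tox21 10K compounds for 16 h at 37C. A LiveBLAzer B/G FRET substrate was loaded for 2 h at room temperature before fluorescence reading.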

[20] = target: Vitamin D3 receptor (Homo sapiens) (UniProt P11473); assay: qHTS assay to identify small molecule antagonists of the vitamin D receptor (VDR) signaling pathway (AID 743223; active means well fitted inhibition curve with a large enough effect in the signal ratio in the repeat runs, not every such curve was filed as active; the % refers to the signal ratio); conditions: VDR-UAS-bla HEK293T, beta-lactamase FRET ratio, 16 h; series mostly up to 61 µM
Summary of the method: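 Agonist 1alpha,25-dihydroxyvitamin D3 (3 nM in well) was added with each compound to VDR-bla cells preincubated 4 h. Cells stood 16 h at 37C, then FRET substrate 2 h at room temperature; fluorescence intensity recorded.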

Measured: Potency

Chain of Bile acid receptor (Homo sapiens) (Q96RI1 whole entry, looked up): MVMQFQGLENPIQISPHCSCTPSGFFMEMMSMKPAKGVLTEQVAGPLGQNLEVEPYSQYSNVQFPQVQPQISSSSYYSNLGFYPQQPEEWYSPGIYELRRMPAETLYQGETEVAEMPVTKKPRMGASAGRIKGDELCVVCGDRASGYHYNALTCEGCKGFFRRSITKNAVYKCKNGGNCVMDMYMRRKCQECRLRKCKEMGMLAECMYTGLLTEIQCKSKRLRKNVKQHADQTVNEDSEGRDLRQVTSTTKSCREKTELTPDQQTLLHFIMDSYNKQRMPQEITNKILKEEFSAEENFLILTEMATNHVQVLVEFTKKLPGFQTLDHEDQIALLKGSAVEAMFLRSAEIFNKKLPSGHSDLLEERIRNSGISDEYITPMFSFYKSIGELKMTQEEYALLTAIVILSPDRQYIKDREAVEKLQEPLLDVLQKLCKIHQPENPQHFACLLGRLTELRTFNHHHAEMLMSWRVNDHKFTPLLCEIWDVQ
Chain of Peroxisome proliferator-activated receptor delta (Homo sapiens) (Q03181 whole entry, looked up): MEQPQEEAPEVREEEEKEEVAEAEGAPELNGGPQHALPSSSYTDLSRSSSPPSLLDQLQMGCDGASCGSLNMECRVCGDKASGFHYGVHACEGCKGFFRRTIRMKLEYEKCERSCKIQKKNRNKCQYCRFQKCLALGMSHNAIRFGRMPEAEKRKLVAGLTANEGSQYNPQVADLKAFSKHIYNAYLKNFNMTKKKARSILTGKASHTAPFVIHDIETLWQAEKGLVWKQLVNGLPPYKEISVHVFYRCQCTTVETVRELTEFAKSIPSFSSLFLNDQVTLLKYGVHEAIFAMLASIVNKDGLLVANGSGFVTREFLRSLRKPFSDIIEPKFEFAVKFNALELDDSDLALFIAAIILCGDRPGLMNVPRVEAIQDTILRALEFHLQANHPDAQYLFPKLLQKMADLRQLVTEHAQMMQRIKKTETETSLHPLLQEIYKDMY
Chain of Peroxisome proliferator-activated receptor gamma (Homo sapiens) (P37231 whole entry, looked up): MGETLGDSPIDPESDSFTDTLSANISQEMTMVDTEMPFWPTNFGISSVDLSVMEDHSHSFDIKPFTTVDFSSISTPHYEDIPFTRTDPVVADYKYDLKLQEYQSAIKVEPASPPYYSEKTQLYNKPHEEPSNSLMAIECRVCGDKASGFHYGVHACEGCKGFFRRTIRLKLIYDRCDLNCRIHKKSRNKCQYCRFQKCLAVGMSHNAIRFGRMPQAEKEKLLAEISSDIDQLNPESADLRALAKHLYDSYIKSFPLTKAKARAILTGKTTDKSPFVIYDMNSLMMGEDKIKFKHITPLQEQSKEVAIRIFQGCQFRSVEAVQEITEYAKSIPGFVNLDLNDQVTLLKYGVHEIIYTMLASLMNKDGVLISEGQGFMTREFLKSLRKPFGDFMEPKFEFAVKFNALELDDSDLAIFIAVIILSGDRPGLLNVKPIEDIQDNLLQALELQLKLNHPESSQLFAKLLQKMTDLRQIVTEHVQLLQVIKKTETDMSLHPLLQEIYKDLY
Chain of Aryl hydrocarbon receptor (Homo sapiens) (P35869 whole entry, looked up): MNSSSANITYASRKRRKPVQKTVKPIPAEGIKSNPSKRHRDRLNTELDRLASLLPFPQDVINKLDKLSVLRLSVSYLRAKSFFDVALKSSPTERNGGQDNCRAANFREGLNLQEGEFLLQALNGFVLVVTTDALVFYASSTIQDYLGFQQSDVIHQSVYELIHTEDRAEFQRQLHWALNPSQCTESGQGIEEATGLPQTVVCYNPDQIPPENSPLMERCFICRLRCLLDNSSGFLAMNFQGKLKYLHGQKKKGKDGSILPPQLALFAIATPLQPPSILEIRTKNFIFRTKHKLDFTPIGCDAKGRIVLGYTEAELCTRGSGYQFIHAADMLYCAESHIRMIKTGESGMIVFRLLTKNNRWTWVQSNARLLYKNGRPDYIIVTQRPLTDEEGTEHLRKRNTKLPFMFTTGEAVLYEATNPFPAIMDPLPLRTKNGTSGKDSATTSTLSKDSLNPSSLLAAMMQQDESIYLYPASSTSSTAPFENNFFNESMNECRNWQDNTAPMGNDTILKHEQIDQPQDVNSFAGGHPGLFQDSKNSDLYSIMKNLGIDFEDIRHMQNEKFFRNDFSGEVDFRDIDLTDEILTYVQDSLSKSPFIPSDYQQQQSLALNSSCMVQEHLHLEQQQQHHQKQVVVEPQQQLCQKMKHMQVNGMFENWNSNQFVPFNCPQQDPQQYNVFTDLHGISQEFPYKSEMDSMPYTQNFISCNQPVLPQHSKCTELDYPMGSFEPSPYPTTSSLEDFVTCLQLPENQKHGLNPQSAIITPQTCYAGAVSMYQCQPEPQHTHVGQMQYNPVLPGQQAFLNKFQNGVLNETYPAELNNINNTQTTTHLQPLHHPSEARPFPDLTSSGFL
Chain of Vitamin D3 receptor (Homo sapiens) (P11473 whole entry, looked up): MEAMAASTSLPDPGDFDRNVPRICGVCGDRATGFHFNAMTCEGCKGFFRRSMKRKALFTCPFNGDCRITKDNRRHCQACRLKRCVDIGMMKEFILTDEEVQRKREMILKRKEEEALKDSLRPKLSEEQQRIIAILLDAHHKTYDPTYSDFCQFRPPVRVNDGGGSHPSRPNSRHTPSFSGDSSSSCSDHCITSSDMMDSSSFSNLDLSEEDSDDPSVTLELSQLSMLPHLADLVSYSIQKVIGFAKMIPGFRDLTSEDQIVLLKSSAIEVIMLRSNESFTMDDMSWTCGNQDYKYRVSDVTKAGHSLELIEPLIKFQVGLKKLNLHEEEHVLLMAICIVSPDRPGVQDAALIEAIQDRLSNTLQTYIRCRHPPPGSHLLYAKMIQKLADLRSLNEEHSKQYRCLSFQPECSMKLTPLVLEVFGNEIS

CC(C)C1OCCN1CCOC(=O)NCCCCCCNC(=O)OCCN1CCOC1C(C)C (centres undefined)
not listed: [14] | [15] | [16] | [17] | [18] | [19] | [20]
inactive: all other assays above

C[Si]1(C)O[Si](C)(C)O[Si](C)(C)O[Si](C)(C)O[Si](C)(C)O1
not listed: [4] | [7] | [18] | [19] | [20]
inactive: all other assays above

CCCCCCCCCCCCCCC(=O)NC(CO)CCCCCCCCCCCCCC (centres undefined)
not listed: [10] | [11] | [12] | [14] | [15] | [17]
inactive: all other assays above

Cc1ccc(C(=O)O)cc1[N+](=O)[O-]
not listed: [4] | [9] | [10] | [11] | [18] | [19] | [20]
inactive: all other assays above

CCCCOC(=O)[C@H](C)O
not listed: [5] | [7] | [12] | [14] | [18] | [20]
inactive: all other assays above

CCCC(CC)c1ccccc1 (centres undefined)
not listed: [9] | [11] | [14] | [18] | [19] | [20]
inactive: all other assays above

CN(C)CCOC(=O)C(c1ccccc1)C1(O)CCCC1 (centres undefined)
not listed: [4] | [17] | [18] | [19]
inactive: all other assays above

Cc1cccc(Cl)c1
not listed: [4] | [15] | [16] | [20]
inactive: all other assays above

CC1CCc2c(N3CCC(O)CC3)c(F)cc3c(=O)c(C(=O)O)cn1c23 (centres undefined)
not listed: [4] | [5] | [7] | [14] | [16] | [18] | [19]
inactive: all other assays above

CC(=O)CC(=O)OC(C)(C)C
not listed: [4] | [5] | [15] | [18] | [19]
inactive: all other assays above

[O]=[Mo](=[O])=[O]
not listed: [3] | [4] | [8] | [11] | [12] | [18] | [19]
inactive: all other assays above

CC(C)OC(=O)CCC(=O)OC(C)C
not listed: [4] | [5] | [14] | [18] | [20]
inactive: all other assays above

CC(=O)OC1CCCCC1C(C)(C)C (centres undefined)
not listed: [2] | [7] | [16] | [18] | [19] | [20]
inactive: all other assays above

C=C(C)[C@@H]1CC=C(C)C(=O)C1
not listed: [4] | [9] | [11] | [14] | [18] | [19]
inactive: all other assays above

CCCCCCC1(C)CCC(=O)O1 (centres undefined)
not listed: [2] | [7] | [10] | [11] | [17] | [18] | [19] | [20]
inactive: all other assays above

C=CCCCCCCCCC(=O)OCCCC
not listed: [4] | [5] | [15] | [18] | [20]
inactive: all other assays above

CC1=NN(c2ccc(S(=O)(=O)O)cc2)C(=O)C1
not listed: [2] | [9] | [11] | [12] | [18] | [19] | [20]
inactive: all other assays above

— PubChem BioAssay (Tox21)
